Assay outcomes from PubChem BioAssay.
KDM5B inhibitor – inhibitors of human KDM5B histone demethylase. AID 1347165. Potency, µM (series often up to 57.7 µM), most hits filed as inhibitors. KDM5B demethylase, FDH-coupled NADH fluorescence (FDH is formaldehyde dehydrogenase). hit rate 2.6% among 220,000; active = well fitted inhibition curve with a large enough effect; note: 0% is about no effect; nearly all actives have a fitted effect of over 70% in size
Target sequence (Q9UGL1 whole entry, looked up): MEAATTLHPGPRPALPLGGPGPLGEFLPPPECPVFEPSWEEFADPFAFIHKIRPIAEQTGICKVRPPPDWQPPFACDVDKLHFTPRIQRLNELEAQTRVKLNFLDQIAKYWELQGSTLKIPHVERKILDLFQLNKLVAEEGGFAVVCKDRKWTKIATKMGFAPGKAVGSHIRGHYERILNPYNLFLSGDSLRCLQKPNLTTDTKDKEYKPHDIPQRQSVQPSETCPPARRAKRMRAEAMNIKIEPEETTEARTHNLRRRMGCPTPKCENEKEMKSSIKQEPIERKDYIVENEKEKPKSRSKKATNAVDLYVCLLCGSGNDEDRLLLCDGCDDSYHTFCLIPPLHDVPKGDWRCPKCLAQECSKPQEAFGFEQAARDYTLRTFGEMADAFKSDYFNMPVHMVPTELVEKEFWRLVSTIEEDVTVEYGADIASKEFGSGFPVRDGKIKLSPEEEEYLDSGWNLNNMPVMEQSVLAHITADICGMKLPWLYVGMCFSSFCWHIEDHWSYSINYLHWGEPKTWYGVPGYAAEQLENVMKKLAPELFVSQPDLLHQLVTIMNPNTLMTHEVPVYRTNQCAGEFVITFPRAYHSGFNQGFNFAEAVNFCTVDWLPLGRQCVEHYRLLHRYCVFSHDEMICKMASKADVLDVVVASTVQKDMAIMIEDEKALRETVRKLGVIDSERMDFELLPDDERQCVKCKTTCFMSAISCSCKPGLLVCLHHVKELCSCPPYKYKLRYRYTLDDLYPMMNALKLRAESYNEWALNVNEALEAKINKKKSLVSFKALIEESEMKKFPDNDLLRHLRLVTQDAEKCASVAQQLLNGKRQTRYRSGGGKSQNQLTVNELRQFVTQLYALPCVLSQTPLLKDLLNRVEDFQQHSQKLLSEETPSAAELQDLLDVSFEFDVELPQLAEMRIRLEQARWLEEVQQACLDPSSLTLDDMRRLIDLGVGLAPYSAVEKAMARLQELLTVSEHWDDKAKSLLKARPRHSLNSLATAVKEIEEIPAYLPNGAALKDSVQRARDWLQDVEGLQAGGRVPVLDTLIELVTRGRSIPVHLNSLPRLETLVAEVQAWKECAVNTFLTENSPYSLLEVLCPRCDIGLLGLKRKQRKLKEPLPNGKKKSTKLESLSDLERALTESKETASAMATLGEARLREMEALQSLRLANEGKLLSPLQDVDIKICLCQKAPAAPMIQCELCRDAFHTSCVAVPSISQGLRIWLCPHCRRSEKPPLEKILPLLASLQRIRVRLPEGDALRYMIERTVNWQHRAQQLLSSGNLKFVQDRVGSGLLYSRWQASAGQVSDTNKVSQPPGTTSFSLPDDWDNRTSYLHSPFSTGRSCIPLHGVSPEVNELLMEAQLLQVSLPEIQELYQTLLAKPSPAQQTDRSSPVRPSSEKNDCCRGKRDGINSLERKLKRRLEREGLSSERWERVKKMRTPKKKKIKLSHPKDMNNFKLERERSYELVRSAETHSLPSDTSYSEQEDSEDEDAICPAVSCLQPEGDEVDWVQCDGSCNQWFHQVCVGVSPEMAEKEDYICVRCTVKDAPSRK
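KDM5BΔAP (200 nM final) in 50 mM HEPES pH 7.5, 0.01% Tween-20 was preincubated 10 min at RT with compound over a concentration range. Substrate mix (H3K4me3 12.5 µM, α-KG 25 µM, Fe²⁺, ascorbate, NAD⁺, FDH) was added, and NADH fluorescence change over 30 min gave dose-response curves.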
Starred values were filed as active, the others as inactive. The entries come from a sample that favours hits as a whole. Potency is the fitted concentration of half-maximal effect.

For CCOc1ccccc1C(=O)N[C@@H]1CN(c2ccncn2)C[C@H]1CO the results were KDM5B inhibitor inactive.
Screening O=C(N[C@H](Cc1ccncc1)C1CC(O)C1)c1ccc(CO)o1 (stereo not given in full) returned KDM5B inhibitor inactive.
Cc1cccc(-n2c(SCC(=O)NC(C)c3cc4ccccc4o3)nnc2N2CCOCC2)c1 (stereo not given) was read as KDM5B inhibitor inactive.
Cc1cc(-c2cnc3[nH]cc(CC(N)=O)c3c2)ccn1 was read as KDM5B inhibitor inactive.
`COCCOCC1(CNC(=O)Nc2cccnc2)C[C@@H](O)[C@@H](O)C1` (stereo not given in full) gave KDM5B inhibitor inactive.
For Cc1ccc(OCCN(C)C(=O)c2cc3ccccc3oc2=O)cc1 the results were KDM5B inhibitor inactive.
Screening Fc1cc(NC(=S)N2CCc3ccccc32)ccc1Cl returned KDM5B inhibitor inactive.
For CC(Cc1cccs1)N(Cc1ccc(Cl)cc1)C(=O)c1ccc(C(F)(F)F)cc1 (stereo not given) the results were KDM5B inhibitor inactive.
CC(=O)N1CCN(CC(=O)Nc2sc3c(c2C(N)=O)CCCC3)CC1 was read as KDM5B inhibitor inactive.
`CC(C)OC(=O)/C(C#N)=C/c1ccc(-c2ccccc2Cl)o1` gave KDM5B inhibitor inactive.
COCCNC(=O)C1CCN(c2nc3ccccc3o2)CC1 was read as KDM5B inhibitor inactive.
`C[S+](=O)([O-])c1cccc(-c2ccc3ncn(-c4ccc(F)cc4F)c(=O)c3n2)c1` gave KDM5B inhibitor inactive.
Screening Cc1ccc(-c2nnc3ccc(N4CCCCC4)nn23)nc1 returned KDM5B inhibitor 31.6µM*.
COc1ccccc1OC1(C(=O)O)CCN(Cc2cccnc2)CC1 was read as KDM5B inhibitor inactive.
For COCCNC(=O)CN(C)c1nc(-c2ccncc2)nc2ccccc12 the results were KDM5B inhibitor inactive.
Screening CN(C(=O)Nc1ccc(F)cc1F)C(c1ccc(Cl)cc1)c1nccn1C (stereo not given) returned KDM5B inhibitor inactive.
Screening O=C(NCc1cccnc1)c1nc(-c2cccc(F)c2)c2cnccn12 returned KDM5B inhibitor 22.4µM*.
`O=C(C[C@H]1NC(=O)c2ccccc2NC1=O)Nc1ccc(C(F)(F)F)cc1` gave KDM5B inhibitor inactive.
CN(C)C(=O)c1ccc2cc[nH]c2n1 was read as KDM5B inhibitor 126µM*.
Screening O=C(c1cc(-c2ccc(F)cc2)n[nH]1)N1CC2CC(C1)[C@H]1CCCC(=O)N1C2 (stereo not given in full) returned KDM5B inhibitor inactive.
For O=C(NCc1nc(-c2cccc(F)c2)c(-c2ccccn2)[nH]1)N1CCCC1 the results were KDM5B inhibitor 22.4µM*.
For Cc1ccsc1C=Nc1ccc(C23CC4CC(CC(C4)C2)C3)cc1 the results were KDM5B inhibitor inactive.
`O=C(O)CCn1ncc2cc(OCC3CCN(C(=O)Cc4ccccc4)CC3)ccc21` gave KDM5B inhibitor inactive.
Screening NC(=O)CN1C(=O)CO[C@H]2CN(Cc3ccc4c(c3)OCO4)C[C@H]21 returned KDM5B inhibitor inactive.
`O=C(C1CC1)N1CC[C@H](c2nc3ccccc3o2)C1` gave KDM5B inhibitor inactive.
`COc1ccc(NC(=O)c2ccc(Cn3ccn4nc5c(c4c3=O)CCCC5)cc2)cc1OC` gave KDM5B inhibitor inactive.
For Cc1c(-c2ccccc2)[nH]c2c(CNC(=O)Cn3ccc(=O)[nH]c3=O)cc(Cl)cc12 the results were KDM5B inhibitor 28.2µM*.
Screening Cc1ccc(-c2ccc(O)c(C)c2)cc1 returned KDM5B inhibitor inactive.
Screening CCC(=O)Nc1ccc(C2(C(=O)N3CCCC(C)C3)CCCCC2)cc1 (stereo not given) returned KDM5B inhibitor inactive.
Screening O=C1NC(C(=O)NCc2ccco2)Cn2cccc21 (stereo not given) returned KDM5B inhibitor inactive.
`FC(F)(F)C(Oc1nc(N2CCCCC2)nc(N2CCOCC2)n1)C(F)(F)F` gave KDM5B inhibitor inactive.
COCc1nc(C2CCCN(C(=O)c3ccc(C)s3)C2)no1 (stereo not given) was read as KDM5B inhibitor inactive.
`O=c1cc(-c2ccc(F)cc2)oc2ccc(F)cc12` gave KDM5B inhibitor inactive.
O=C(c1ccc(F)cc1)N1CCc2nc(OCC3CC3)ccc2C1 was read as KDM5B inhibitor inactive.
For CCOc1ccc(C(=O)C(C)OC(=O)c2ccc(OCC(N)=O)cc2)cc1 (stereo not given) the results were KDM5B inhibitor inactive.
`CC(C)(C)c1ccc(NC(=O)CCc2c[nH]c3ccccc23)cc1` gave KDM5B inhibitor inactive.
O=C1OCCN1CCNc1ccc(-c2nc(-c3ccccc3F)no2)cn1 was read as KDM5B inhibitor 28.2µM*.
Screening CCCc1nc(CN(CC)C(=O)c2ccc(NC(=O)C3CCC3)cc2)no1 returned KDM5B inhibitor inactive.
`COc1ccc(CCNC(=O)c2ccc(Cn3ccn4nc5c(c4c3=O)CCCC5)cc2)cc1OC` gave KDM5B inhibitor 28.2µM*.
Cc1ccc(OCCC2CCN(C(=O)c3ccsc3)C2)cc1 (stereo not given) was read as KDM5B inhibitor inactive.
Screening Cc1ccc2[nH]c(=O)c(CN(C)S(=O)(=O)c3ccc(Cl)cc3)cc2c1 returned KDM5B inhibitor inactive.
